HCV inh: blocks hepatitis C virus; Huh7.5.1 HCVcc-Cre infection, luciferase reporter, 44 h; AID 651820; 340,000 tested, 3.4% active; Potency, µM (top dose mostly 41.8 µM), inactives show top-dose activity change, negative = inhibition, most hits filed as inhibitors; further: potency means the concentration at half of the fitted maximal effect
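Luciferase read-out (15 sec integration) after a 15 min room-temperature substrate step quantifies HCVcc-Cre infection. Cells, 1,000 per well, had compound added 4 h post-plating, then virus at ~0.5 moi, and were cultured 44 h.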
AmpC no deterg: inhibitors of E. coli AmpC beta-lactamase without detergent; Potency, µM (highest dose often 57.1 µM), for the others: at the top dose activity change, negative = inhibition, most hits filed as inhibitors; P00811; AID 485341; AmpC nitrocefin hydrolysis, absorbance 480 nm, 0.0001% Triton; 330,000 tested, 0.52% active;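 further: potency means the concentration at half of the fitted maximal effect; plate controls were no compound for no effect and no enzyme for full effect; nearly all actives have a fitted effect of over 20% in size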
Target sequence (P00811 whole entry, looked up): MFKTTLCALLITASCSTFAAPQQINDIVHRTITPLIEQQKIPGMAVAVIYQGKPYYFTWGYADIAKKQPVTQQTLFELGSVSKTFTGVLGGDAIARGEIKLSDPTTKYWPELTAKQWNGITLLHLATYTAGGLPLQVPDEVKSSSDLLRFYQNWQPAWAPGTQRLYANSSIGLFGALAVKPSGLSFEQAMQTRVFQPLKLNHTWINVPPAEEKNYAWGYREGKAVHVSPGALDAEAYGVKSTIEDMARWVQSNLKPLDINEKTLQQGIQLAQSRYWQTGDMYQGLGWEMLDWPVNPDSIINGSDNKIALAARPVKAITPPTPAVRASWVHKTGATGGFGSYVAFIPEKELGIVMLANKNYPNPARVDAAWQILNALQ
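AmpC (5.3 nM in the dispensed reagent) in 20 mM phosphate pH 7.0 with 0.01% (detergent screen) or 0.0001% Triton X-100 was preincubated with compounds for 15 min at room temperature. Nitrocefin was then added from an 800 uM solution, and hydrolysis was followed at 480 nm.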
FMDV antiviral: blocks foot and mouth disease virus; FMDV antiviral cell-based qHTS; Potency, µM (titrated, usually from 57.9 µM), for inactives: at the highest dose activity change, negative = inhibition, most hits filed as inhibitors; 410,000 tested, 1.2% active; calls by dose curve; tested in HEK293T cells; further: read-out not given here; potency means the concentration at half of the fitted maximal effect; nearly all actives have a fitted effect of over 45% in size
HCMV inh: human cytomegalovirus inhibition. HFF cells, HCMV-luciferase reporter, 72 h; active compounds read low. activity change, negative = inhibition, % at 57.5 µM. 410,000 tested, 4.5% active. AID 1259415; in the data active means activity change below about -60%; inconclusive means no clear call, values can overlap the other calls; inactive means above about -39%
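Luciferase read-out from HCMV-luciferase-infected HFFs (MOI 1 PFU/cell) 72 h post infection at 37C; compounds added after 16 h cell attachment; activity normalized between buffer-only basal and Salinomycin (10uM) inhibitor controls.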
AmpC inh detg: inhibitors of E. coli AmpC beta-lactamase with detergent | P00811 | AmpC hydrolysis of nitrocefin, absorbance 480 nm, 0.01% Triton | Potency, µM (titrated, usually from 114 µM), for inactives: top-dose activity change, negative = inhibition, actives largely listed as inhibitors | 370,000 tested, 0.041% active | AID 485294;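 further: potency means the concentration at half of the fitted maximal effect; 0% = no-compound wells and -100% = no-enzyme wells; nearly all actives have a fitted effect of over 25% in size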
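AmpC (5.3 nM in the dispensed reagent) in 20 mM phosphate pH 7.0 with 0.01% (detergent screen) or 0.0001% Triton X-100 was preincubated with compounds for 15 min at room temperature. Nitrocefin was then added from an 800 uM solution, and hydrolysis was followed at 480 nm.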
* = called active by the depositor; ? = inconclusive; / = not tested or not shown; ! = not active in a repeat; [ ] = dose if it differs, or a comment. A selection: hits, their analogues and other compounds. The true share with any hit is near 7.3%. Unless noted, the call rests on the fitted dose curve; in most records, active means well fitted curve in the direction sought with a large enough effect; inconclusive means small, poorly fitted or top-dose-only effect, or another doubt; inactive means no such curve, though single readings can be large; an effect the other way counts as inactive or inconclusive. Unless noted, on the % scale 0 is the no-effect control and ±100 the full control effect.

SMILES	HCV inh	AmpC no deterg	FMDV antiviral	HCMV inh	AmpC inh detg
Cc1ccc(NC(=O)CSc2ccccc2)cc1S(=O)(=O)N1CCOCC1	-3%	-24%	29%	3	?
CCOC(=O)c1ccccc1NS(=O)(=O)c1c(-c2ccc(C)cc2)csc1C(=O)OC	/	/	0%	-65*	10%
Cc1cccc(N2CCN(C(=O)CNC(=O)c3cccc([N+](=O)[O-])c3)CC2)c1C	11µM*	-1%	?	-64*	-4%
CC(C)CNc1nc(N)c([N+](=O)[O-])c(N2CCCCCC2)n1	?	-23%	-22%	-99*	-1%
CCOc1cc2sc(N3CCC(C(=O)Nc4ccc(C(C)C)cc4)CC3)nc2cc1Br	/	/	54%	150	8%
CCOCCCNC(=O)c1ccc2c(c1)ncn2-c1ccc(CC)cc1	-11%	55%	10%	-64*	-16%
O=C(O)Cc1sc(=O)[nH]c1O	8%	/	-15%	-12	/
CN(C(=O)c1cccc(NC(=O)Cc2ccc(NC(=O)C3CCCN(C(=O)c4ccccc4)C3)cc2)c1)C1CCCC1 (stereo unspecified)	38%[8.37 µM]	/	-28%	?	/
CN(C(=O)CSc1nnc2[nH]c(=O)cc(-c3ccccc3)n12)c1ccccc1	/	/	28%	-28	-13%
CCNC(=S)N/N=C/c1ccc(C#N)cc1	?	-11%	-10%	-62*	8%
Cc1cn([C@@H](CCCCNC(=O)OC(C)(C)C)C(=O)NCCCCCCCCCCC(=O)N2CCN(C(=O)OC(C)(C)C)CC2)nn1	?	210%	11µM*	/	-3%
CC1=NOC(=O)/C1=C\c1ccc(-c2ccc(Cl)cc2Cl)o1	-17%	-32%	?	-75*	-10%
COc1ccc(-n2c(SCC(=O)NCc3ccccc3)nc3c([nH]c4ccccc43)c2=O)cc1	/	/	?	2	6%
O=C(Nc1c(-c2ccccc2)nc2ccccn12)c1ccccc1F	6%	-11%	-9%	-64*!	?
CN1C/C(=C/c2ccccc2[N+](=O)[O-])C(=O)/C(=C\c2ccccc2[N+](=O)[O-])C1	?	/	18µM*	17	/
CCC(=O)NC(c1ccco1)c1cc(Br)c2cccnc2c1O (stereo unspecified)	/	-1%	-25%	?	?
COCCn1c(SC(C)C(=O)Nc2ncc(Cl)cc2Cl)nc2ccccc21 (stereo unspecified)	?	53%	?	-70*	-12%
Cc1cnc(NC(=O)COc2ccccc2Cl)s1	-7%	-22%	10µM*	-33	?
Cc1cc(C(=O)Cn2nnc(-c3ccc(Cl)cc3)n2)c(C)n1CC1CCCO1 (stereo unspecified)	7.9µM*	20%	/	?	?
CCOC(=O)c1ccc(NC(=O)c2nsc3ccccc23)cc1	/	/	-12%	-78*	12%
Cc1oc(-c2ccccc2F)nc1Cn1c(SCc2ccccc2F)nc2ccncc21	/	/	13%	7	20%
COc1ccccc1-n1c(-c2ccccc2)c[n+]2c1CCc1ccccc1-2	4µM*	-15%	3.2µM*	-100*	0%
Cc1ccc(Cn2c(CO)cnc2SCC(=O)Nc2ccc(C)c(Cl)c2)cc1	/	/	-25%	-13	13%
O=C1[C@@H]2Cc3c([nH]c4ccccc34)C(c3cccc(Br)c3)N2C(=O)CN1C1CCN(Cc2ccccc2)CC1 (stereo partly specified)	?	53%	-23%	4	0%
C#CCNC(=O)c1cc2c(Br)ccc(Br)c2nc1N	/	/	-5%	3	/
O=C(Nc1nc2cc3c(cc2s1)OCCO3)c1cccc(N2C(=O)CCC2=O)c1	3%	-9%	-2%	4	-4%
Cc1ccc(C2N3CC4(C)CN2CC(c2ccccc2)(C3)C4=O)cc1 (stereo unspecified)	/	/	0%	-1	25%
Cc1ccc(Nc2c(-c3ccccn3)nc3cccc(C)n23)cc1	6.3µM*	20%	?	0	?
O=C(COc1ncnc2ccc(Br)cc12)Nc1ccc(N2CCOCC2)cc1	10%	3%	9%	54	?

Compound activity: PubChem BioAssay, National Center for Advancing Translational Sciences (NCATS)
